Calb FLC: affects C. albicans growth with fluconazole. growth inhibition, % (no concentration beside the values). C. albicans CaCi-2 (fluconazole-resistant clinical isolate) + fluconazole, Alamar Blue growth, 48 h. 300,000 compounds, 0.57% hits;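 active = growth inhibition above about 58% in most replicates, limit read from the data, passing the limit was not always enough; inconclusive = exactly half the replicates above a set limit; inactive = most replicates below a set limit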;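 note: all wells also contain fluconazole at 8 µg/ml as a sub-toxic cotreatment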
SKKanGAS inh: inhibitors of SKKanGAS S. pyogenes growth in kanamycin (SK-promoter or general growth effect); BacTiter-Glo, 6 h; 300,000 compounds, 1.3% hits; inhibition, % at 7.5 µM;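 active = mean replicate score, as percent of positive control median, at least 50; inconclusive = mean below 50 but one replicate at or above 50; inactive = mean and every replicate below 50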;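 note: strain carries kanamycin resistance gene driven by streptokinase promoter and grows in 40 µg/ml kanamycin; loss of luminescence reflects streptokinase promoter inhibition or plain growth inhibition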
CSC inhib: blocks cancer stem cells; cancer stem cell-like cells viability, luminescence; inhibition, % at 7.5 µM; 300,000 compounds, 1.1% hits; AID 2717; in the data active = inhibition above about 75%; inconclusive = no clear call, values can overlap the other calls; tested in HMLE shEcad cells
Mdm2-MdmX inh: inhibitors of human Mdm2/MdmX interaction | O15151+Q00987 | SaOS-2 split-luciferase Mdm2/MdmX complementation, luminescence | inhibition, % at 8 µM | 330,000 compounds, 3% hits | AID 485346;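 active = inhibition of at least 50% at 8 µM in the primary screen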
Target sequence (O15151 whole entry, looked up): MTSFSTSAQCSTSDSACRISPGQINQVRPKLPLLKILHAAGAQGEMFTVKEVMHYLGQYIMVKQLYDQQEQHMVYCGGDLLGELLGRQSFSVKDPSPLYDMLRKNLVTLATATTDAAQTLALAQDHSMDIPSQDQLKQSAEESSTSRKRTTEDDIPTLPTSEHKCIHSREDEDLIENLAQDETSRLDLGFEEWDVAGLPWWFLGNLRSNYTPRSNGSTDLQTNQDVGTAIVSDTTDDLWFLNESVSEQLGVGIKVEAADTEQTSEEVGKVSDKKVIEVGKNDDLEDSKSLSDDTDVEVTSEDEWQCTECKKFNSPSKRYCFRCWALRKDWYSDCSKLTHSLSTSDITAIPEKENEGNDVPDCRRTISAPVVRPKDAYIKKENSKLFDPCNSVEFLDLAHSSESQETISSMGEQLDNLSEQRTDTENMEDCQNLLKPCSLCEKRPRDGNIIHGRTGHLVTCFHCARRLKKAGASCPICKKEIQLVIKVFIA
Target sequence (Q00987 whole entry, looked up): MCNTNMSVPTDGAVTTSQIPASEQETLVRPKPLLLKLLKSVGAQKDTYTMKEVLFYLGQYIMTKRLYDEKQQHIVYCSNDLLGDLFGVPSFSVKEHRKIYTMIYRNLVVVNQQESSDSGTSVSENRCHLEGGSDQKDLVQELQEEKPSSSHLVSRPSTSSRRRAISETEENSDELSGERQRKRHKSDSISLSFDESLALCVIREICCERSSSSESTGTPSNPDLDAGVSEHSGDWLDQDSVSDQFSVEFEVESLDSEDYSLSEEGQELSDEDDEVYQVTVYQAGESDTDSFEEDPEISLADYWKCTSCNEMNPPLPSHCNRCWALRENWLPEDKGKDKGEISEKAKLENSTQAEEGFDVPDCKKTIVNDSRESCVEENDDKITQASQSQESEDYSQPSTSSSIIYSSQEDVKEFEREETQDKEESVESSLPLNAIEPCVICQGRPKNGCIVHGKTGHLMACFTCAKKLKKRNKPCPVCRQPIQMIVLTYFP
Beta apoptosis: beta cell apoptosis inhibition | INS-1E cytokine-induced death, ATP luminescence, 48 h; percent of positive-control rescue, neutral wells zero | protection from apoptosis, % (concentration not given with the values) | 300,000 compounds, 0.8% hits | AID 435005;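 active = Every replicate reaches about 75%, or at least half do and their mean reaches it too, limit read from the data; inconclusive = At least half of replicates reach the limit but their mean does not; inactive = Under half of replicates reach the limit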;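 note: higher means more ATP so stronger rescue from cytokine killing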
MPTP inh: blocks calcium-induced mitochondrial swelling; 360,000 compounds, 1.4% hits; isolated mouse mitochondria, Ca2+ swelling absorbance, 30 min; AID 602449; inhibition, % at 10 µM;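 active = inhibition of 50% or more, scaled per plate between neutral and stimulator controls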
Mdm2 MdmX conf: confirmation of human Mdm2/MdmX interaction inhibitors | Mdm2-MdmX binding, luminescent assay | inhibition, % at 8 µM | 10,000 compounds, 55% hits | shares compounds with Mdm2-MdmX inh; in the data active = inhibition above about 40%
Full FLuc ctr: full-length luciferase inhibition in Mdm2/MdmX counter-screen; 6,200 compounds, 77% hits; SaOS-2 full-length luciferase counterscreen, luminescence; inhibition, % at 8 µM; shares compounds with Mdm2-MdmX inh; AID 504607;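 active = mean inhibition at 8 µM reaching about 37%, which flags the compound as non-specific, limit read from the data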;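 note: p53-null SaOS-2 cells with luciferase driven by a doxycycline-inducible promoter; compound on cells about two nights before reading with doxycycline added after day one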
Of the large screens only hits and unclear results are named; the others gave an inactive call (follow-up assays come after a bar, where shown); ! = not confirmed by another sample. Compounds with a hit are over-represented: about 5.4% of the library has one in this group of screens.

COc1ccc(C2=NOC(C(=O)NCc3cccnc3)C2)cc1OC (configuration not stated)	none (no result: Beta apoptosis)
CN1Cc2c(N3CCOCC3)nc3sc(C(=O)c4ccccc4)c(N)c3c2CC1(C)C	Mdm2-MdmX inh 58.6 | Mdm2 MdmX conf inactive
COc1ccc(OCCNC(=O)/C=C/c2ccc([N+](=O)[O-])cc2)cc1	none
CC1(C)CC(=O)C2=C(C1)N=c1s/c(=C/c3ccc(F)c(F)c3)c(=O)n1C2c1ccc(F)cc1 (configuration not stated)	none
COc1ccccc1CNC(=O)C(C)Oc1ccccc1 (configuration not stated)	none
CC[C@@]1(C(=O)OC)N[C@H](CN(C)C(=O)Nc2ccc(Cl)cc2)[C@@H]2C(=O)N(Cc3ccccc3)C(=O)[C@@H]21	Mdm2-MdmX inh 64 (no result: Calb FLC, SKKanGAS inh, CSC inhib) | Mdm2 MdmX conf 57 | Full FLuc ctr 51
S=C(Nc1ccccc1)Nc1nc2ccccc2n1CCOc1ccccc1	Calb FLC 94, CSC inhib 98, Mdm2-MdmX inh 51 | Mdm2 MdmX conf inactive
CCCOc1ccc(C(=O)N2CCN(c3ccc(NC(=O)CC)cc3Cl)CC2)cc1	none
COC(=O)c1cccc(C(=O)Nc2cnc3ccccc3c2)n1	none (no result: SKKanGAS inh)
O=c1[nH][nH]c(-c2ccccc2O)c1C(C[N+](=O)[O-])c1ccc(Br)cc1 (configuration not stated)	Mdm2-MdmX inh 54 | Mdm2 MdmX conf inactive
Cn1c(=O)c2c(nc(Br)n2C)n(C)c1=O	none
CCOC(=O)C1(C(=O)OCC)COC(=O)C2(CC)OC21 (configuration not stated)	none (no result: Calb FLC, SKKanGAS inh, CSC inhib, Mdm2-MdmX inh, Beta apoptosis)
S=c1[nH]nc(Cc2sc(-c3ccccc3)nc2-c2ccccc2)o1	none
COc1ccc(Cl)cc1C(Nc1cccnc1)c1ccc2cccnc2c1O (configuration not stated)	Calb FLC 102, SKKanGAS inh 69, Mdm2-MdmX inh 67 (no result: Beta apoptosis) | Mdm2 MdmX conf 63 | Full FLuc ctr 44
CCOc1ccccc1N1CCN(C(=O)c2ccc(OCC(=O)N3CCOCC3)c(OC)c2)CC1	none
CCCCCC[N+](C)(C)CC/C=C1/c2ccccc2Sc2ccc(Cl)cc21	none
CN(C)c1ccc(N=Nc2ccc(C(=O)O)cc2)cc1	none
CCn1c(SCC(=O)NNC(=S)Nc2ccc(C)cc2)nnc1-c1ccc(Cl)cc1	none
Cc1ccc(-c2nn(-c3ccccc3)cc2/C=C/C(=O)Nc2nccs2)cc1	Mdm2-MdmX inh 72 | Mdm2 MdmX conf 43 | Full FLuc ctr 37
CCOC(=O)C(C)(C)N(Cc1ccc(C)cc1)S(=O)(=O)c1ccc(Cl)c([N+](=O)[O-])c1	Mdm2-MdmX inh 96.0 | Mdm2 MdmX conf 65.5 | Full FLuc ctr 70.7
O=C(COC(=O)/C=C/c1ccccc1[N+](=O)[O-])NC1CC1	none
Cc1ccc(-n2nc(C)c(NC(=O)CCl)c2C)cc1	Mdm2-MdmX inh 85.2 | Mdm2 MdmX conf 42.5 | Full FLuc ctr 70.7
CN(C)c1cc[n+](CC(=O)c2ccc(-c3ccccc3)cc2)cc1	Calb FLC 112, Mdm2-MdmX inh 60, Beta apoptosis 106 | Mdm2 MdmX conf 44 | Full FLuc ctr 48
COc1ccc(NC(=O)CSc2nc3ccc(Nc4nc(N5CCOCC5)nc(N5CCOCC5)n4)cc3s2)cc1	Mdm2-MdmX inh 85.1 (no result: Beta apoptosis) | Mdm2 MdmX conf 49.4 | Full FLuc ctr 36.7
O=C(c1ccc(Cn2c(=O)[nH]c3ccccc3c2=O)cc1)N1CCN(c2ccc(Cl)cc2)CC1	Mdm2-MdmX inh 65.0 | Mdm2 MdmX conf inactive
CC(=O)NC(c1cc(Cl)c2cccnc2c1O)C(C)C (configuration not stated)	Mdm2-MdmX inh 66, Beta apoptosis 103 (no result: Calb FLC, SKKanGAS inh) | Mdm2 MdmX conf 43 | Full FLuc ctr 37
CCc1ccccc1NC(=O)c1ccc(-n2c(C)ccc2C)cc1	none
CCc1cccc(NC(=O)c2cc(S(=O)(=O)N(C)C)ccc2N2CCCC2)c1	Mdm2-MdmX inh 52 | Mdm2 MdmX conf 50 | Full FLuc ctr 51
Cc1[nH]c2ccccc2c1C(C#N)(C#N)C1C(=O)c2ccccc2C1=O	SKKanGAS inh 65, Mdm2-MdmX inh 61 | Mdm2 MdmX conf 43 | Full FLuc ctr inactive
Cc1ccc2c(c1)cc(CN(Cc1cccs1)C(=O)c1ccco1)c1nnnn12	none
COc1ccc(C2c3ccc4ccccc4c3Oc3ncn(CCCO)c(=N)c32)cc1 (configuration not stated)	Mdm2-MdmX inh 93 | Mdm2 MdmX conf inactive
Cn1c2ccccc2c2cc(/C=N/NC(=O)c3ccc(O)cc3O)ccc21	none
Cc1c(N=NC2=C(O)CC(C)(C)CC2=O)cc2c(c1[N+](=O)[O-])C(C)(C)CC2(C)C	Mdm2-MdmX inh 70 | Mdm2 MdmX conf inactive
CC(C)c1nnc(NC(=O)c2nc(S(=O)(=O)Cc3ccc(F)cc3)ncc2Cl)s1	CSC inhib 106.0, Mdm2-MdmX inh 100.4 | Mdm2 MdmX conf 56.9 | Full FLuc ctr 52.1
CC(C)(C)C(=O)NC1CC2CCCC(C1)N2C(=O)Nc1ccc(Cl)cc1 (configuration not stated)	none
Oc1ccc(-c2[nH]ncc2-c2ccc(Cl)cc2)c(O)c1	none
O=C(Nc1cccc(C(F)(F)F)c1)N(Cc1ccc(Cl)cc1)CC(O)C(F)(F)F (configuration not stated)	Mdm2-MdmX inh 67 | Mdm2 MdmX conf inactive
COc1ccc(-c2oc(=O)c3cc(OC)c(OC)cc3c2C#CCCO)cc1	none (no result: Calb FLC, SKKanGAS inh, CSC inhib)
COc1ccc(OC2CCN(S(=O)(=O)c3cccc(F)c3)CC2)cc1	none
CC(C)OCCCn1c(=N)c(C(N)=S)cc2c(=O)n3ccccc3nc21	Mdm2-MdmX inh 61.1 (no result: Beta apoptosis) | Mdm2 MdmX conf inactive
COC(=O)/N=C/c1c(NCc2ccccc2)nc2c(C)cccn2c1=O	Mdm2-MdmX inh 70 | Mdm2 MdmX conf inactive
CC(C)(C)C(=O)/C=c1\s/c(=C\c2ccc(-c3ccc([N+](=O)[O-])cc3)o2)c(=O)n1CC(=O)NC(N)=O	Mdm2-MdmX inh 67.9 | Mdm2 MdmX conf 58.1 | Full FLuc ctr 54.4
COc1ccc(Nc2nnc(-c3ccc(C)cc3)c3ccccc23)cc1C(=O)N1CCCCC1	none
Cc1ccc2nc(N(CCN(C)C)C(=O)c3cc(Cl)sc3Cl)sc2c1	none (no result: CSC inhib)
Cc1cc(C(=O)N/N=C/c2ccc(Cl)c([N+](=O)[O-])c2)c(C)n1-c1ccc(F)cc1	Mdm2-MdmX inh 95.9 | Mdm2 MdmX conf 82.6 | Full FLuc ctr 44.8
N#Cc1cccc(OCCCN2CCC(C(O)(c3ccccc3)c3ccccc3)CC2)c1	none (no result: Calb FLC, SKKanGAS inh, CSC inhib, Mdm2-MdmX inh, Beta apoptosis)
CCOC(=O)CSc1nc2cc(C(=O)NCc3ccco3)ccc2c(=O)n1-c1ccc(F)cc1	Mdm2-MdmX inh 71.1 (no result: Beta apoptosis) | Mdm2 MdmX conf inactive | Full FLuc ctr 83.1
COc1ccc(OC)c(/C=C/C(=O)N2C(=O)c3cccc(N)c3C2=O)c1	Mdm2-MdmX inh 63 | Mdm2 MdmX conf 48 | Full FLuc ctr inactive
